# MARV entry inh = qHTS for Inhibitors of binding or entry into cells for Marburg Virus; Marburg virus pseudotype entry/binding inhibition, cell-based; Potency, µM (top dose mostly 49.2 µM), for the others: at the top dose activity change, negative = inhibition, usual class: inhibitors; actives 6.5% (n = 18,000)
# LASV entry inh = qHTS for Inhibitors of binding or entry into cells for Lassa Virus; Lassa virus pseudotyped entry inhibition, cell-based qHTS; Potency, µM (highest dose often 49.2 µM), for the others: at the highest dose activity change, negative = inhibition, actives largely listed as inhibitors; actives 4.1% (n = 18,000)
# * = called active by the depositor; ? = inconclusive; . = no result given; ! = a repeat was not active; [ ] = dose if it differs, or a comment. Sampled rows, rich in hits. Any-hit rate of the full collection: about 7.1%. Calls come from the whole dose curve; tested in HEK293 cells. % is set by controls: 0 for no effect and ±100 for the full control effect; potency is the fitted concentration of half-maximal effect.
SMILES,MARV entry inh,LASV entry inh
CCc1ccc(S(=O)(=O)O)cc1,-3%,-8%
CC1=CC[C@@H](COc2ccccc2)O[C@@]2(C1)C(=O)N(Cc1ccc(F)cc1)c1ccccc12,-2%[8.59 µM],-11%[8.59 µM]
COc1cccc2c1CCCC2CCCN1CCN(C2CCCCC2)CC1 (centres undefined),13µM*,22µM*!
O=C(CCC1CCN(Cc2ccccc2)CC1)c1ccc2c(c1)NCCCC2,14µM*,?
CNCCC=C1c2ccccc2C=Cc2ccccc21,5µM*,?
CCCCC[C@@H](O)C1C(=O)OC(C)[C@H](O)/C=C/C=C/C=C/C=C/C=C(\C)C(O)C(O)C(O)C[C@H](O)C[C@H](O)C[C@H](O)C[C@H](O)C[C@@H]1O (some centres undefined),16µM*!,-5%
COc1cc(OC)c2c(-c3ccccc3)cc(=O)oc2c1C(CCN1CCOCC1)c1ccc(N(C)C)cc1 (centres undefined),10µM*,?
CCOc1ccc(-c2nc3ccc(-c4nc5ccc(N6CCN(C)CC6)cc5[nH]4)cc3[nH]2)cc1,10µM*,?
Cc1cc2c(nc1C)CCCN2CC(O)CN1CCCc2nc(-c3ccc(Br)cc3)ccc21 (centres undefined),?,10%[8.59 µM]
CCOC(=O)[C@@]1([C@@H](NC(=O)OC)c2cccc(C)c2)CCCC1=O,26%[8.59 µM],9%[8.59 µM]
CCC1OC(=O)C(C)[C@@H](O[C@H]2C[C@@](C)(OC)C(O)C(C)O2)C(C)[C@@H](O[C@@H]2OC(C)CC(N(C)C)C2O)[C@@](C)(O)CC(C)C2NC(COCCOC)O[C@H](C2C)[C@@]1(C)O (some centres undefined),-16%,-7%
COc1ccc([C@]23Cc4cc(C#N)ccc4[C@H](O2)c2c(cc(C)n(-c4ccccc4)c2=O)O3)cc1,2%[8.59 µM],12%[8.59 µM]
CCCCCC(=O)N1C[C@@H](n2cc(C3CC3)nn2)[C@H](O)C[C@H]1c1ccccc1,-7%,17%
C[C@@H]1C[C@@H]([C@H](O)CC2CC(=O)NC(=O)C2)C(=O)[C@@H](C)C1,3.2µM*,2.8µM*
COC(=O)[C@H](Cc1ccccc1)N1C[C@@H](N2CCC[C@@H]2C)C[S+]1(=O)[O-],20%,14%
CC[n+]1c(-c2ccccc2)c2cc(N)ccc2c2ccc(N)cc21,8.9µM*,?
CC[C@@]1(O)CC(O)c2c(cc3c(c2O)C(=O)c2c(O)ccc(O)c2C3=O)C1C(=O)OC (some centres undefined),-20%,6%
Cc1c(C(=O)NCCc2cccnc2)cnn1-c1nccc(-c2ccccc2F)n1,37%,-5%
CC(C)C[C@H](NC(=O)[C@H](Cc1ccccc1)NC(=O)c1cnccn1)B(O)O,3.5µM*,2.8µM*
O=[S+]1([O-])C[C@@H](N2CCN(CCO)CC2)[C@@H](COCc2ccccc2)N1,-10%,-16%
COc1cc(OC)cc(-c2sc3ccccc3c(=O)c2I)c1,18µM*,?
CC(C)C[C@H]1COc2c(Cl)cccc2S(=O)(=O)N1Cc1ccc(Cl)cc1,-23%,?
CC(C)NC[C@@H](O)COc1ccc(CC(N)=O)cc1,-24%,1%
CN1C2CCC1CC(C(=O)OC(CO)c1ccccc1)C2 (centres undefined),7%,3%
O=C(O)c1[nH]n(-c2ccc(S(=O)(=O)O)cc2)c(=O)c1N=Nc1ccc(S(=O)(=O)O)cc1,?,4µM*
SMILES,MARV entry inh,LASV entry inh
CC1(C)CN(CCc2ccccc2)C(=O)[C@@H]1CC(=O)Nc1ccc(Br)cc1,-5%,-5%
CCC(=O)Nc1ccc(C)c(-c2ccc(C(=O)NCC3CC3)cc2)c1,36%,-18%
COc1ccc(-c2cc3c(N)ncnc3o2)cc1,91%,55%
C[C@@]12CCC=C[C@H]1[C@H](c1ccccc1Br)N(Cc1ccccc1)C2=O,20µM*,-26%
CCCCCC(=O)N1C[C@@H](O)[C@H](n2cc(COC(=O)c3ccccc3)nn2)C[C@H]1c1ccccc1,5%,12%
C[C@@H]1O[C@@H](OC2CC(O)C3(CO)C4C(CCC3(O)C2)C2(O)CCC(C3=CC(=O)OC3)C2(C)C[C@H]4O)[C@H](O)[C@H](O)[C@H]1O (some centres undefined),0.22µM*,0.18µM*
CCCCC(F)(F)[C@@]1(O)CC[C@H]2[C@@H](CC(=O)[C@@H]2CCCCCCC(=O)O)O1,3%,-16%
CC(=O)[C@]1(O)CCC2C3CCC4=CC(=O)CC[C@@]4(C)C3CC[C@]21C (some centres undefined),-6%,-7%
O=S(=O)(O)c1cc(I)c(O)c2ncccc12,-20%,?
O=Nc1ccc(O)c2ncccc12,4µM*,2.5µM*
CN(C)C1CCN(CCCOc2ccc(-c3ccc(C#N)cc3)cc2)C1 (centres undefined),11µM*,?
COc1ccc(C(C)=O)c(O)c1,19%,14%
CCN1C(=O)NC(c2ccco2)C(C(=O)OC)=C1C (centres undefined),5%[8.59 µM],-20%[8.59 µM]
CC1=CC[C@@H](C)O[C@@]2(C1)C(=O)N(Cc1ccc(F)cc1)c1ccccc12,41%[8.59 µM],-9%[8.59 µM]
CCOC(=O)[C@]12C[C@]3(OC)CCN(C(=O)N[C@@H]1c1ccccc1)[C@@H]32,10%[8.59 µM],?
CC(=O)OC[C@H]1O[C@@H](ON=C(C)CCC(=O)OC[C@H]2O[C@H](C#Cc3ccccc3)C=C[C@H]2Oc2ccc(C)cc2)[C@H](OC(C)=O)[C@@H](OC(C)=O)[C@H]1OC(C)=O,9%[8.59 µM],-1%[8.59 µM]
C=CC(C1=CC(=O)C(OC)=CC1=O)c1ccc(OC)cc1 (centres undefined),?,2%
COc1cc(/C=C/C(=O)N2CCC=CC2=O)cc(OC)c1OC,10µM*,?
C[C@H]1CC[C@H]2C(=O)N(Cc3ccc(Cl)cc3)C[C@@H](O)CN2[C@H]1c1ccc(Br)cc1,?,-9%[8.59 µM]
Cc1ccc2c(-c3ccnc(Nc4ccc5c(c4)OCCO5)n3)c(-c3ccc(C(F)(F)F)cc3)nn2n1,16µM*,.
O=C1C[C@@H](c2ccccc2)[C@H](c2ccc(Br)cc2)O1,-17%[8.59 µM],-19%[8.59 µM]
C[C@H]1CN(c2ccccc2)C(=O)[C@H]1CC(=O)Nc1ccccc1,24%,13%
CN(C)CCC=C1c2ccccc2C(C)(C)c2ccccc21,4.5µM*,18µM*
C[C@@H](c1ccccc1)N1C(=O)[C@@H]2[C@H]3[C@H](O)[C@H](O)CC(=NOC[C@@H](O)COCc4ccco4)[C@H]3CC[C@H]2C1=O,1%[8.59 µM],-3%[8.59 µM]
C[C@H]1[C@@H]2O[C@H]2CCO[C@H]1c1cccc(Br)c1,-16%[8.59 µM],-6%[8.59 µM]
SMILES,MARV entry inh,LASV entry inh
CC[C@H](c1ccc(O)cc1)[C@@H](CC)c1ccc(O)cc1,14%[17.8 µM],?
C=CCOP1(=O)O[C@H](CC=C)C[C@H](CC=C)O1 (some centres undefined),?,38%
O=C(C[C@H]1C(=O)N(c2ccccc2)C[C@@H]1c1ccccc1)Nc1ccccc1,-14%,25%
NC(=O)c1ccc([N+](=O)[O-])cc1Cl,9%,2%
CC(=O)O[C@H]1C[C@H](O[C@H]2[C@@H](O)C[C@H](O[C@H]3[C@@H](O)C[C@H](O[C@H]4CC[C@@]5(C)[C@H](CC[C@@H]6[C@@H]5C[C@@H](O)[C@]5(C)[C@@H](C7=CC(=O)OC7)CC[C@]65O)C4)O[C@@H]3C)O[C@@H]2C)O[C@H](C)[C@H]1O[C@@H]1O[C@H](CO)[C@@H](O)[C@H](O)[C@H]1O,?,0.05µM*
C[C@@H]1C[C@@H]([C@@H](C)CC2CC(=O)NC(=O)C2)C(=O)[C@@H](C)C1,5µM*,4.5µM*
CN(C)CC/C=C1\c2ccccc2Sc2ccc(Cl)cc21,11µM*!,28µM*!
